Reference: PubChem BioAssay (NCI)
The panel holds about 79,000 compounds, 15% with a hit somewhere; the sample as a whole holds those more often. Calls of active or inactive are those of the source. Rule as the data show it: active = growth inhibition above about 70%; inactive = the rest.

Columns and labels:
[1] = NCI Yeast Anticancer Drug Screen. Data for the rad14 strain (AID 159);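 also: 0% = growth of vehicle-treated control cultures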; details: S. cerevisiae rad14 strain growth inhibition, hits give high values
Procedure, shortened: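 Inhibition of growth is reported for a repair-deficient yeast mutant following compound treatment, calculated relative to cultures that received vehicle.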

[2] = NCI Yeast Anticancer Drug Screen. Data for the sgs1 mgt1 strain (AID 161);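 also: 0% = growth of cultures given vehicle only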; details: S. cerevisiae sgs1 mgt1 strain, hits give high values
Procedure, shortened: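 Read-out: growth inhibition vs vehicle controls. Cells: mutant yeast strain deficient in DNA damage repair.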

[3] = NCI Yeast Anticancer Drug Screen. Data for the CLN2oe strain (AID 163);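 also: 0% = growth of vehicle-only control cultures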; details: S. cerevisiae CLN2oe strain, hits give high values
Procedure, shortened: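 Here, growth inhibition in a cell-cycle-altered yeast strain after compound exposure was quantified against vehicle control growth.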

[4] = NCI Yeast Anticancer Drug Screen. Data for the cln2 rad14 strain (AID 165);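 also: 0% = growth equal to vehicle treated cultures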; details: S. cerevisiae cln2 rad14 strain, hits give high values
Procedure, shortened: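 Growth of compound-exposed yeast (cln2 rad14 genotype) measured and expressed as inhibition relative to vehicle.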

[5] = NCI Yeast Anticancer Drug Screen. Data for the bub3 strain (AID 167); details: S. cerevisiae bub3 mutant strain, hits give high values
Procedure, shortened: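 Mutant yeast screening strain plus compound; vehicle-treated cultures serve as the 0% inhibition reference.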

[6] = NCI Yeast Anticancer Drug Screen. Data for the wt2 strain (AID 169); details: S. cerevisiae wt2 strain growth inhibition, hits give high values
Procedure, shortened: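 Genetically defined yeast strains from a DNA-repair/cell-cycle panel were used. Compound-exposed yeast growth was measured, and the inhibition was calculated relative to vehicle treatment.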

[7] = NCI Yeast Anticancer Drug Screen. Data for the mlh1 strain (AID 171);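 also: 0% = growth of vehicle-treated control cultures of the same strain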; details: S. cerevisiae mlh1 strain growth inhibition, hits give high values
Procedure, shortened: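 Here the genetically defined yeast mutant is grown with each compound, and the extent to which its growth falls below that of vehicle-exposed cells is reported.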

[8] = NCI Yeast Anticancer Drug Screen. Data for the mlh1 rad18 strain (AID 175); details: S. cerevisiae mlh1 rad18 strain growth inhibition, hits give high values
Procedure, shortened: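 In this whole-cell yeast screen, a strain with altered DNA damage repair is challenged with compound, and its growth is measured against matched vehicle-treated controls.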

[9] = NCI Yeast Anticancer Drug Screen. Data for the rad18 strain (AID 177); details: S. cerevisiae rad18 mutant growth inhibition, hits give high values
Procedure, shortened: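 Screen uses a yeast strain with a defined lesion in DNA damage repair; compound effect is read as loss of growth compared to untreated vehicle cultures.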

[10] = NCI Yeast Anticancer Drug Screen. Data for the rad52 strain (AID 147);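 also: 0% = growth of vehicle-treated control cultures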; details: S. cerevisiae rad52 mutant growth inhibition, hits give high values
Procedure, shortened: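 Measured: yeast growth inhibition. System: strain with a defined DNA damage repair alteration. Reference: vehicle-treated control cultures.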

[11] = NCI Yeast Anticancer Drug Screen. Data for the rad50EPP+ strain (AID 151);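 also: 0% = growth of vehicle-treated control cultures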; details: S. cerevisiae rad50 mutant strain, hits give high values
Procedure, shortened: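 One strain with a rad50 alteration (rad50EPP+) was compound-treated, its growth then compared to that of vehicle controls.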

[12] = NCI Yeast Anticancer Drug Screen. Data for the rad50 strain (AID 155);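 also: 0% = growth of vehicle-only cultures of the same strain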; details: S. cerevisiae rad50 strain growth inhibition, hits give high values
Procedure, shortened: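 Vehicle-treated cultures provide the reference for the growth inhibition reported for compound-exposed, repair-deficient yeast.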

[13] = NCI Yeast Anticancer Drug Screen. Data for the mec2-1 strain (AID 157); details: S. cerevisiae mec2-1 strain, hits give high values
Procedure, shortened: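 Test agents were screened against the mec2-1 yeast strain, with defined DNA repair or cell cycle alteration. Growth was scored as inhibition against vehicle-only controls.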

[14] = NCI Yeast Anticancer Drug Screen. Data for the sgs1 strain (AID 173);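 also: 0% = growth of vehicle-only control cultures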; details: S. cerevisiae sgs1 mutant, hits give high values
Procedure, shortened: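 Relative growth inhibition, referenced to vehicle, was determined in a yeast strain with a defined alteration affecting DNA damage repair or cell cycle control after compound exposure.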

[15] = at 5.0 µM (retest, dose inferred, filed as 0.5)
[16] = at 50.0 µM (retest, dose inferred, filed as 5.0)

Measured: growth inhibition

CCCc1[nH]nc(C(N)=O)c1N=NN(C)C
active: [8]; at 50.0 µM 73.5% | [9]; at 33.0 µM 83% | [9]; at 100.0 µM 94%
inactive: [1]; at 100.0 µM 30% | [2]; [15] -55% | [2]; [16] 18% | [2]; at 50.0 µM 44.1% | [3]; at 1.2 µM -3% | [3]; at 3.7 µM -3% | [3]; at 11.0 µM 2% | [3]; at 33.0 µM -3% | [3]; at 100.0 µM 5% | [4]; [15] -59% | [4]; [16] -48% | [4]; at 50.0 µM 13.4% | [5]; at 1.2 µM -13% | [5]; at 3.7 µM -9% | [5]; [15] -60% | [5]; at 11.0 µM -5% | [5]; at 33.0 µM -6% | [5]; [16] -73% | [5]; at 50.0 µM -0.25% | [5]; at 100.0 µM 4% | [6]; at 1.2 µM -1% | [6]; at 3.7 µM 0% | [6]; at 11.0 µM -1% | [6]; at 33.0 µM 3% | [6]; at 100.0 µM 10% | [7]; at 1.2 µM 7% | [7]; at 3.7 µM -5% | [7]; at 11.0 µM -2% | [7]; at 33.0 µM 0% | [7]; at 100.0 µM 11% | [8]; [15] -120% | [8]; [16] 13% | [9]; at 1.2 µM -2% | [9]; at 3.7 µM 6% | [9]; at 11.0 µM 32%

COc1ccc(/C=C2\SC(=S)N(C=C3C(=O)NC(=S)NC3=O)C2=O)cc1OC
active: [10]; at 33.0 µM 83% | [10]; at 100.0 µM 89% | [12]; at 33.0 µM 80% | [12]; at 100.0 µM 88% | [13]; at 33.0 µM 91% | [13]; [16] 75% | [13]; at 50.0 µM 77.8% | [13]; at 100.0 µM 93% | [1]; at 33.0 µM 85% | [1]; at 100.0 µM 92% | [2]; [16] 76% | [2]; at 50.0 µM 85.8% | [3]; at 33.0 µM 85% | [3]; at 100.0 µM 90% | [6]; at 33.0 µM 92% | [6]; at 100.0 µM 95% | [7]; at 33.0 µM 89% | [7]; at 100.0 µM 89% | [14]; at 33.0 µM 94% | [14]; at 100.0 µM 93% | [9]; at 33.0 µM 82% | [9]; at 100.0 µM 89%
inactive: [10]; at 1.2 µM 12% | [10]; at 3.7 µM 15% | [10]; at 11.0 µM 47% | [11]; at 1.2 µM 0% | [11]; at 3.7 µM 7% | [11]; at 11.0 µM 37% | [11]; at 33.0 µM 56% | [11]; at 100.0 µM 59% | [12]; at 1.2 µM 3% | [12]; at 3.7 µM 3% | [12]; [15] -2% | [12]; at 11.0 µM 37% | [12]; [16] 65% | [12]; at 50.0 µM 49.8% | [13]; at 1.2 µM 10% | [13]; at 3.7 µM 14% | [13]; [15] -16% | [13]; at 11.0 µM 58% | [1]; at 1.2 µM 6% | [1]; at 3.7 µM 15% | [1]; at 11.0 µM 52% | [2]; [15] -6% | [3]; at 1.2 µM -11% | [3]; at 3.7 µM -1% | [3]; at 11.0 µM 39% | [4]; [15] -25% | [4]; [16] 33% | [4]; at 50.0 µM 37.6% | [5]; at 1.2 µM 6% | [5]; at 3.7 µM 8% | [5]; [15] 3% | [5]; at 11.0 µM 33% | [5]; at 33.0 µM 60% | [5]; [16] -1% | [5]; at 50.0 µM 44.3% | [5]; at 100.0 µM 59% | [6]; at 1.2 µM 1% | [6]; at 3.7 µM 7% | [6]; at 11.0 µM 52% | [7]; at 1.2 µM 0% | [7]; at 3.7 µM 10% | [7]; at 11.0 µM 51% | [14]; at 1.2 µM 11% | [14]; at 3.7 µM 29% | [14]; at 11.0 µM 61% | [8]; [15] 7% | [8]; [16] 69% | [8]; at 50.0 µM 68.3% | [9]; at 1.2 µM 16% | [9]; at 3.7 µM 34% | [9]; at 11.0 µM 60%
